# Screens (PubChem)
# F-actin modifier – modifiers of cytoskeleton assembly | HUVEC TNFa F-actin phalloidin imaging, high content | actives 0.18% (n = 91,000) | inhibition, % at 2 µM;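 active = inhibition above the batch mean plus 3 SD and confirmed as a hit by visual image inspection, cut at about 30% in these data, passing the limit was not always enough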
# CYP2C19 inhib – blocks human cytochrome P450 2C19; CYP2C19 Supersomes, luciferin-H EGE luminescence, 30 min; P33261; actives 21% (n = 96,000); inhibition, % at 5 µM;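 active = CYP2C19 inhibition above a set limit at 5 µM in the primary screen, cut at about 50% in these data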;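 also: plate controls were negative control wells for no effect and 2.5 mM tranylcypromine positive control for full effect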
# Target sequence (P33261 whole entry, looked up): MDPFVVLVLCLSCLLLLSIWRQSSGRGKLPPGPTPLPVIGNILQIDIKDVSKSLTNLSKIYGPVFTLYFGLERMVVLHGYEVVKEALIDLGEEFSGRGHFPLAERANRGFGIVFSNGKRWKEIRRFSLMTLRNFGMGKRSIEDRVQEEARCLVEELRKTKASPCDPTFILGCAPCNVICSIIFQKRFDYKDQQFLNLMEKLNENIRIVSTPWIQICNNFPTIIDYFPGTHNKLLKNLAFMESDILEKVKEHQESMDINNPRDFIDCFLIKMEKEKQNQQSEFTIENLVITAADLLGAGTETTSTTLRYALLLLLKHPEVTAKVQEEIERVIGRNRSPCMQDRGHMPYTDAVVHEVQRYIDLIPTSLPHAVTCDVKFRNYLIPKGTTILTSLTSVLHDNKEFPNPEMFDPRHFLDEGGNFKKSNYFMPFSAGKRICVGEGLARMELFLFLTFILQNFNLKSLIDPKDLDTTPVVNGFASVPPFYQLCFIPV
# CYP2C9 act – CYP2C9 (human) activation; activation factor at 5 µM; AID 1024; recombinant CYP2C9, luciferin-H conversion, luminescence; stronger effect = higher value; factor 1 = untreated enzyme, 0 = blocked; actives 1.4% (n = 96,000); P11712;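 active = activation factor of 2 or more for CYP2C9 at a 5 µM dose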;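 also: 0 = sulfaphenazole-blocked wells and 1 = vehicle-only wells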
# CYP2C9 inh – human CYP2C9 inhibition | AID 777 | actives 20% (n = 96,000) | CYP2C9 Supersomes, luciferin-H conversion, luminescence | inhibition, % at 5 µM | P11712;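 active = blocking of liver enzyme CYP2C9 beyond about 50% at 5 µM, limit read from the data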
# E-sel TNF inh – TNF alpha driven E-selectin expression inhibition. HUVEC TNFa-induced E-selectin immunofluorescence, high content. inhibition, % at 2 µM. actives 0.71% (n = 120,000);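 active = inhibition above the batch mean plus 3 SD, and confirmed as a hit on visual image review, cut at about 43% in these data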;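 also: 0% = TNF-stimulated DMSO wells and 100% = unstimulated control wells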
# CYP2C19 act – increases human CYP2C19 enzyme activity; AID 1025; recombinant CYP2C19, luciferin-H EGE luminescence; stronger effect = higher value; 0 = fully inhibited enzyme, 1 = untreated enzyme; activation factor at 5 µM; 96,000 tested, under 10 active; P33261;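 active = activation factor of at least 2 at 5 µM in the primary screen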;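 also: 0 = wells with 2.5 mM tranylcypromine and 1 = vehicle-only wells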
# The depositor's hits bear a star; x = no result shown. A selection: hits, their analogues and other compounds. The true share with any hit is near 22%.
SMILES,F-actin modifier,CYP2C19 inhib,CYP2C9 act,CYP2C9 inh,E-sel TNF inh,CYP2C19 act
COc1ccc(S(=O)(=O)Cc2ccc(C(=O)NCc3ccc(F)cc3)o2)cc1,4,18,0.4,64*,x,0.8
CN(C)CCCOC(=O)CCc1ccccc1,-46,8,1,2,-29,0.9
Cc1ccc(CNC(=O)c2cc3c(-c4ccc(Cl)cc4)nn(C)c3s2)o1,-9,14,0.4,63*,8,0.9
CCC(C(=O)Nc1cc(C)on1)c1ccccc1 (stereo not given),-4,65*,0.5,54*,11,0.3
Fc1ccc(SCCc2ccncc2)cc1,-10,97*,0.2,82*,8,0
Cc1ccc2nc(SCc3nnc(-c4cccs4)o3)[nH]c2c1,15,43,0.5,51*,5,0.6
Oc1ccccc1C1=Nc2nc3ccccc3n2C(c2ccccc2)C1 (stereo not given),-17,92*,0,99*,-21,0.1
CCCCC(=O)Nc1nnc(C)s1,x,-4,1.2,-16,-28,1
Cc1nn(-c2ccccc2)c(N)c1C1(O)C(=O)N(C)c2ccccc21 (stereo not given),x,x,x,x,-11,x
COC(=O)[C@H](Cc1ccccc1)NC(=O)N1CCC(C)CC1,-4,2,0.9,14,33,1
Cn1nc(-c2ccc(Cl)cc2)c2cc(C(=O)N3CCN(c4ccccn4)CC3)sc21,-6,32,0.4,56*,13,0.7
COc1ccc(CCNC2=C(Cl)C(=O)N(CCc3ccccc3)C2=O)cc1OC,-3,60*,0.4,58*,-3,0.4
CS(=O)(=O)n1nc(-c2ccc(Cl)cc2)nc1SCc1ccccc1,-23,51*,0.3,69*,-1,0.5
Cc1nn(Cc2ccccc2Cl)c(C)c1C(=O)Nc1nnc(C2CC2)s1,3,16,0.5,51*,11,0.8
CCN(CC)C(=O)c1ccc(COc2ccccc2Br)o1,32,40,1.2,-15,x,0.6
Cc1ccc(S(=O)(=O)N2CCN=C2c2ccccc2)cc1C,19,x,x,x,1,x
CCc1ccc(NC(=O)COC(=O)C2(c3ccc(Cl)cc3)CCCC2)cc1,x,x,x,x,-9,x
COCCCNC(=O)COc1ccc(S(=O)(=O)Nc2ccccc2)cc1,-11,23,0.5,48,-19,0.8
CSc1ccccc1N1CCN(C(=O)Nc2ccc3c(c2)NC(=O)CO3)CC1,0,31,0.9,7,13,0.7
CCOC(=O)CSC1=C(C#N)C(c2ccc(OC)cc2)C2=C(CC(C)(C)CC2=O)N1 (stereo not given),x,72*,0.4,63*,x,0.3
CC(=O)C1=C(C)N(Cc2ccccc2)C(=O)N[C@H]1c1cccc(C(F)(F)F)c1,x,x,x,x,-3,x
CCOC(=O)c1cccc(P(=O)(C(C)(C)C)C(C)(C)C)c1,x,x,x,x,-49,x
CCCc1nc2ccccc2c(C(=O)OCC(=O)NCc2ccco2)c1CC,21,46,0.3,70*,15,0.5
COc1ccc(S(=O)(=O)N2CCCN(S(=O)(=O)c3ccc(OC)c(C)c3)CC2)cc1C,10,x,x,x,8,x
O=C(NCC1CCCO1)c1cccc(NC(=O)c2cccs2)c1 (stereo not given),x,x,x,x,49,x
SMILES,F-actin modifier,CYP2C19 inhib,CYP2C9 act,CYP2C9 inh,E-sel TNF inh,CYP2C19 act
Cc1ccccc1OCCCCCn1ccnc1,-12,100*,0,100*,31,0
Cc1cc(C)c2c(c1)-c1c(ssc1=S)C(C)(C)N2C(=O)CSc1nncn1C,46,30,0.6,41,-11,0.7
O=C(Nc1ccccc1N1CCN(C(=O)c2ccc(Cl)cc2)CC1)c1cccnc1,-30,88*,0.1,93*,-2,0.1
CCCS(=O)(=O)N1CCC(C(=O)NCc2cccnc2)CC1,-3,-4,1,1,x,1
O=[N+]([O-])c1ccc(Cl)c(/C=N/NC(=S)Nc2ccccc2)c1,-2,-8,1,-4,x,1.1
CC(C)(C)c1ccc(OC(=O)c2cccnc2)cc1,-5,x,x,x,-21,x
Cc1cccc(C(=O)NNC(=O)CCC(=O)Nc2cccc(Cl)c2C)c1,x,x,x,x,10,x
O=C(Nc1ccc(-n2cnnn2)cc1)C1CCC1,-1,51*,0.6,39,28,0.5
NC1=NC(c2ccc(F)cc2)n2c(nc3ccccc32)N1 (stereo not given),-11,67*,0.9,7,-15,0.3
O=C(c1cccs1)N1N=C(c2ccccc2)CC1c1ccccc1 (stereo not given),-29,68*,0.1,95*,-37,0.3
O=C(O)CCCNc1n[nH]c(=O)[nH]c1=O,x,x,x,x,-21,x
COC(=O)c1cccnc1N1CCN(c2ccccc2F)CC1,18,82*,0.8,22,25,0.2
O=C1Nc2ccccc2C12OC1CCCCC1O2 (stereo not given),x,-14,1.2,-23,0,1.1
CCn1c(SCC(=O)c2ccc(CNC(C)=O)o2)nnc1-c1cccs1,5,39,1,1,x,0.6
CC(NC(=O)COC(=O)c1cn(-c2ccccc2)nc1-c1cccs1)c1ccccc1 (stereo not given),6,32,0.3,67*,5,0.7
Cc1oc(C(=O)O)cc1COc1ccc2c3c(c(=O)oc2c1C)CCC3,-3,-6,1.3,-34,-12,1.1
CCOc1ccccc1NC(=O)CN(C)S(=O)(=O)c1ccc(OC)c(C)c1,-40,99*,1.2,-20,19,0
COc1ccc(C)cc1S(=O)(=O)N(CC(=O)N1CCCC1)c1ccccc1,-1,14,0.1,89*,-55,0.9
N#Cc1c(SCc2ccccc2)nc(N2CCOCC2)c2c1CCCC2,40,35,0.1,92*,-26,0.7
O=C(Oc1cccc2cccnc12)c1ccco1,16,x,x,x,1,x
Cc1cccc(OCC(=O)Nc2cccc(O)c2)c1,2,79*,0.8,22,16,0.2
Cc1ccc(NC(=O)C2=C(O)c3ccccc3N(C)S2(=O)=O)cc1,x,-10,0.3,73*,x,1.1
COc1cccc(NS(=O)(=O)c2c(C)cc(C)cc2C)c1,-5,100*,0.4,58*,x,0
COc1ccc(-c2csc3ncn(-c4ccccc4OC)c(=O)c23)cc1OC,x,x,x,x,-9,x
CCn1c(SCC(=O)Nc2nccs2)nnc1-c1ccc(S(=O)(=O)N2CCCCC2)cc1,0,18,0.5,46,x,0.8
CC[C@H](C)[C@@H]1NC(=O)c2cc([N+](=O)[O-])cc(I)c2NCC[C@@H](C(N)=O)NC(=O)[C@H](CCCN=C(N)N)NC1=O,x,x,x,x,83*,x
